This passage reports composite z-score and z-score results from PubChem BioAssay.

In assay [1] the test system is PRMT1 (protein arginine N-methyltransferase 1). Description: PRMT1 binders on small-molecule microarrays, primary screen, biochemical, small-molecule microarray, 635 nm fluorescence (AID 1088).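 Also: binding of Prmt1 protein to compounds spotted on small-molecule microarray slides.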 The note with it: small-molecule microarray binding, higher = more signal.
The nature of assay [2]: yeast growth modulation, basal conditions, primary screen, YJM789 clinical isolate, OD600, 24 h (AID 1089).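 Also: growth of clinical yeast isolate S. cerevisiae YJM 789 seeded 1000 cells per well; test concentration not given here.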 The conditions noted are these: S. cerevisiae YJM789 growth, higher = more signal, called active from +8 up or from −8 down.
Assay [3] is described as follows: fission yeast growth modulation, primary screen, strain 972, OD600, 24 h, no modulator (AID 1090).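 Also: basal condition with compound alone and no growth modifier present; test concentration not given here.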 The note with it: S. pombe 972 growth, higher = more signal, called active from +8 up or from −8 down.
The nature of assay [4]: S. cerevisiae growth modulation with rapamycin, primary screen, strain BY4716, OD600, 96 h (AID 1091). Also: test concentration not given here. The note with it: higher = more signal, called active from +8 up or from −8 down.
The target of assay [5] is Torsin-1A-interacting protein 2 (Homo sapiens) (UniProt Q8NFQ8). The assay can be described thus: LULL1 binders on small-molecule microarray, primary screen, cell lysate, human LULL1 lysate, 635/667 nm fluorescence (AID 1092).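 Also: probe is lysate of COS7 cells overexpressing human LULL1; score merges per-feature 667 nm fluorescence with signal-to-noise.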 The conditions noted are these: hLULL1 lysate binding, 635 nm fluorescence, higher = more signal.
Sequence of Torsin-1A-interacting protein 2 (Homo sapiens) (Q8NFQ8 whole entry, looked up): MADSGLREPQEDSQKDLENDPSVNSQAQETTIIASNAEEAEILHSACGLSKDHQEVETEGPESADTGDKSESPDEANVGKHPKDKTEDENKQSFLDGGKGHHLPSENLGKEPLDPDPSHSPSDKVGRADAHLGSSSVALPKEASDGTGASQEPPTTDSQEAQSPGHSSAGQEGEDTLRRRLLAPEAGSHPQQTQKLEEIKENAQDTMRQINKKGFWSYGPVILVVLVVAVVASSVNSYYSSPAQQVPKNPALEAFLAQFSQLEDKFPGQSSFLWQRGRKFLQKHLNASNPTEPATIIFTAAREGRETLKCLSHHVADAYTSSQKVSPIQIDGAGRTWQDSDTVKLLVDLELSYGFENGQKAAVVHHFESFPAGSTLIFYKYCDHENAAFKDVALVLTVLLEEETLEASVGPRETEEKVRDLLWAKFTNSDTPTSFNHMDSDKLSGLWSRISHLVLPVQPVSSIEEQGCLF
Assay [6] in a line: E. coli growth modulation, two-sided OD650, primary screen, E. coli filamentation project, strain DRC41, 24 h (AID 1093).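 Also: MC1000 strain lacking acrAB efflux and sulA so SOS filamentation is blocked; test concentration not given here.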 The note with it: OD650, 24 h, higher = more signal, called active from +8 up or from −8 down.
Assay [7] is described as follows: small-molecule microarray binders of probe aLefty2, primary screen, biochemical, biotinylated probe, 635/667 nm fluorescence (AID 1094).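 Also: score merges spot fluorescence near 667 nm with spot signal-to-noise ratio.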 The conditions noted are these: higher = more signal.
Assay [8] has as its system Noggin (protein binding on small-molecule microarray). Description: Noggin binders on small-molecule microarray, primary screen, biochemical, 635/667 nm fluorescence (AID 1095).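 Also: score merges 667 nm feature fluorescence with signal to noise over triplicate slides.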 The note with it: 635 nm fluorescence, higher = more signal.
Assay [9] deals with Neurogenic locus notch homolog protein 3 (Homo sapiens) (UniProt Q9UM47). The assay can be described thus: NOTCH3 binders on small-molecule microarray, primary screen, biochemical, 635/667 nm fluorescence (AID 1096). The conditions noted are these: NOTCH3 binding, 635 nm fluorescence, higher = more signal.
Sequence of Neurogenic locus notch homolog protein 3 (Homo sapiens) (Q9UM47 whole entry, looked up): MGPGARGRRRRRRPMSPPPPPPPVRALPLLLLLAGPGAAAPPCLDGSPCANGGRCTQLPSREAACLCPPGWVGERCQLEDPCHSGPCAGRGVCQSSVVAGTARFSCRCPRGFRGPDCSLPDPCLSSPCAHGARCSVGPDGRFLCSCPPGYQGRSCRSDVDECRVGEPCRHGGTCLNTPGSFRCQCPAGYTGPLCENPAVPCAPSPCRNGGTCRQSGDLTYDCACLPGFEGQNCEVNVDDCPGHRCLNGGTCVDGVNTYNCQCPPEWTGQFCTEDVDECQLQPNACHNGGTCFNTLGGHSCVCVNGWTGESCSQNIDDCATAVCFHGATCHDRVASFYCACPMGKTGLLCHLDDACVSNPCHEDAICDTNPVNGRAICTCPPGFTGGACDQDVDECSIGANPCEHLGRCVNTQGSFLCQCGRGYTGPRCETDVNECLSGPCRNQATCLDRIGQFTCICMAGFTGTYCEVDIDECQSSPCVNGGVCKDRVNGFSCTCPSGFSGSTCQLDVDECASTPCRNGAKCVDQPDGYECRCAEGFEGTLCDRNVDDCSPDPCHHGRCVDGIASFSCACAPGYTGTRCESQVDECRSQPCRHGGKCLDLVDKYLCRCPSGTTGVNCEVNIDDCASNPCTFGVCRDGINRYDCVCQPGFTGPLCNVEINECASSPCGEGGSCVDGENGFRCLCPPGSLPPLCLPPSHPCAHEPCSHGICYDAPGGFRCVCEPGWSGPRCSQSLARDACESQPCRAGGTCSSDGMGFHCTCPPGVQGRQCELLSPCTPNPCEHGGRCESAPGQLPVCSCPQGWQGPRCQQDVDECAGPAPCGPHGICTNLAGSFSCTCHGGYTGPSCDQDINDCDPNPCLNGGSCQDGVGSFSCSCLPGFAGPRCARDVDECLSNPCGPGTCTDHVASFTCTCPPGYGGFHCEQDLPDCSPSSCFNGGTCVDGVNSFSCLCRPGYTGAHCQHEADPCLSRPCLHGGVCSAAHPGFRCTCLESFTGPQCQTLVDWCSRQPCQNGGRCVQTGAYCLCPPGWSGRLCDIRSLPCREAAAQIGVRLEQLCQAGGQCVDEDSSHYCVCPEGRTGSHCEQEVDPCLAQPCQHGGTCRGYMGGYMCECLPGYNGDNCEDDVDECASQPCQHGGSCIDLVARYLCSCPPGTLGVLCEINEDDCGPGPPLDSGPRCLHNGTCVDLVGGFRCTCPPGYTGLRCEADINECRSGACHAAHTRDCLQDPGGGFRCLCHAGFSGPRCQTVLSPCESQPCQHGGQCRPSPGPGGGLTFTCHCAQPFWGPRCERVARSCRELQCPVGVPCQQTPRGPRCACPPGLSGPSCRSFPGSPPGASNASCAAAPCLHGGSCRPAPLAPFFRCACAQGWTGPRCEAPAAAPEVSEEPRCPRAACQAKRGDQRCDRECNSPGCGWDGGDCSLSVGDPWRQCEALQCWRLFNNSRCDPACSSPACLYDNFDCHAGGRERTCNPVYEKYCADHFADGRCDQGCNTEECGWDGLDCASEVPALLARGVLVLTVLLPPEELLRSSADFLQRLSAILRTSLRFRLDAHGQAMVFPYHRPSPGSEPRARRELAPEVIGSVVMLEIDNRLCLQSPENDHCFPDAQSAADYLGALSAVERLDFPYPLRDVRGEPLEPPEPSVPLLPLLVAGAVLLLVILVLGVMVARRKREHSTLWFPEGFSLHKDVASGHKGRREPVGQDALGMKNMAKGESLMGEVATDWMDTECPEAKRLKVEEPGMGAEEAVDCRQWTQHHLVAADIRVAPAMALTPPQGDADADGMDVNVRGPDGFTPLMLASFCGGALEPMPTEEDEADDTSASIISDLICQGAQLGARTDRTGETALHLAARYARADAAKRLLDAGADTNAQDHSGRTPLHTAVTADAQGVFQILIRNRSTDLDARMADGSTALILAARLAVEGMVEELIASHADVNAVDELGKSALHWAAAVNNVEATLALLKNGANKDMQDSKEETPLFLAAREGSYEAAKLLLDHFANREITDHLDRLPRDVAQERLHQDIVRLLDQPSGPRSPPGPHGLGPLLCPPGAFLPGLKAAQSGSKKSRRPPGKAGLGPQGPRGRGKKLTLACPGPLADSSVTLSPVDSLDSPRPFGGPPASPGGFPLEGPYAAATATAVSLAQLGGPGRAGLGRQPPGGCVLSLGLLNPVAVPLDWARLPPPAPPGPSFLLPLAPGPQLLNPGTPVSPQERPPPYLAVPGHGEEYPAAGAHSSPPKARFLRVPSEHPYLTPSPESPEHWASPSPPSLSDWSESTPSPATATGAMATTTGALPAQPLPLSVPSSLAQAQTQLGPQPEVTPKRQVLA
Assay [10] is described as follows: small-molecule microarray binders of probe aEGFR, primary screen, biochemical, biotinylated probe, 635/667 nm fluorescence (AID 1097).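 Also: probe is a biotinylated anti-EGFR antibody binding compounds printed on slides; score combines fluorescence near 667 nm and signal to noise of each spot.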 The conditions noted are these: higher = more signal.
The test system of assay [11] is Plasmodium falciparum Sir2 (PF13_0152, Sir2A). Description: pfSir2 binders on small-molecule microarrays, primary screen, biochemical, small-molecule microarray, 635 nm fluorescence (AID 1098).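 Also: score merges spot fluorescence intensity with its signal-to-noise ratio.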 The conditions noted are these: small-molecule microarray binding, fluorescence 635 nm; higher = more signal.
Assay [12] is described as follows: small-molecule microarray binders of probe aDKK1, primary screen, biochemical, biotinylated probe, 635/667 nm fluorescence (AID 1099).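 Also: score merges 667nm spot fluorescence with signal to noise across triplicate slides; reference of the scale not given here.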 The note with it: higher = more signal.
Assay [13] in a line: small-molecule microarray binders of probe aCHRDL2, primary screen, biochemical, biotinylated probe, 635/667 nm fluorescence (AID 1100). The conditions noted are these: higher = more signal.
Assay [14] can be described thus: splicing luciferase reporter signal modulators, primary screen, spliceosome inhibition project, cell-based, HEK293, splice +/- reporter (AID 1101).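 Also: HEK293 cells carrying a splicing-competent luciferase reporter gene; test concentration not given here.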 The note with it: luminescence, 24 h, higher = more signal, called active from +8 up or from −8 down. On the technique in general: A reporter such as luciferase makes a cellular process visible.
Assay [15] has as its target Fibroblast growth factor 10 (Homo sapiens) (UniProt O15520). The assay can be described thus: FGF10 binders on small-molecule microarrays, primary screen, biochemical, small-molecule microarray, 635 nm fluorescence (AID 1102). The conditions noted are these: FGF10 binding, fluorescence 635 nm, higher = more signal.
Assay [16] concerns glycogen synthase kinase-3 (GSK3A per assay name; protocol says GSK3B). The assay can be described thus: GSK3 binders on small-molecule microarrays, primary screen, biochemical, small-molecule microarray, 635 nm fluorescence, GSK3A (AID 1103). Also: the record names both GSK3A and GSK3B. The conditions noted are these: small-molecule microarray binding, fluorescence 635 nm; higher = more signal.
Assay [17] concerns the target Epidermal growth factor receptor (Homo sapiens) (UniProt P00533). The assay can be described thus: EGFR binders on small-molecule microarrays, primary screen, biochemical, small-molecule microarray, 635 nm fluorescence (AID 1104).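 Also: score merges 667 nm emission intensity with spot signal to noise over triplicate slides.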 The conditions noted are these: EGFR binding, higher = more signal.
Assay [18] concerns the target Follistatin-related protein 3 (Homo sapiens) (UniProt O95633). The assay can be described thus: FSTL3 binders on small-molecule microarrays, primary screen, biochemical, small-molecule microarray, 635 nm fluorescence (AID 1105).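 Also: score merges emission near 667 nm and signal to noise per printed spot across three slides.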 The note with it: FSTL3 binding, higher = more signal.
Assay [19] concerns the target Dickkopf-related protein 1 (Homo sapiens) (UniProt O94907). Description: DKK1 binders on small-molecule microarrays, primary screen, biochemical, small-molecule microarray, 635 nm fluorescence scan (AID 1106).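 Also: score merges emission near 667 nm with signal to noise over three replicate slides.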 The note with it: DKK1 binding, higher = more signal.
Assay [20] relates to Inhibin beta A chain (activin A). Description: INHBA (activin A) binders on microarrays, primary screen, biochemical, small-molecule microarray, 635 nm fluorescence scan (AID 1107).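 Also: mouse activin A protein probed at 4.33 µg/mL on printed slides; score merges bound-protein fluorescence near 667 nm with spot signal-to-noise.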 The conditions noted are these: small-molecule microarray binding, higher = more signal.

Calls of active or inactive are those of the source.

Sequence of Fibroblast growth factor 10 (Homo sapiens) (O15520 whole entry, looked up): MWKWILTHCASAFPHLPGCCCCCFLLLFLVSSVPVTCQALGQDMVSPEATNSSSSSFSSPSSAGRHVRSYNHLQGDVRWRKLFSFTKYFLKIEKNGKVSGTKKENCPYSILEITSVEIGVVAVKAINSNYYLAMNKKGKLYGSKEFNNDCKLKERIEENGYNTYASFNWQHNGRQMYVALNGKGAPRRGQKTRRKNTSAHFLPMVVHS
Sequence of Follistatin-related protein 3 (Homo sapiens) (O95633 whole entry, looked up): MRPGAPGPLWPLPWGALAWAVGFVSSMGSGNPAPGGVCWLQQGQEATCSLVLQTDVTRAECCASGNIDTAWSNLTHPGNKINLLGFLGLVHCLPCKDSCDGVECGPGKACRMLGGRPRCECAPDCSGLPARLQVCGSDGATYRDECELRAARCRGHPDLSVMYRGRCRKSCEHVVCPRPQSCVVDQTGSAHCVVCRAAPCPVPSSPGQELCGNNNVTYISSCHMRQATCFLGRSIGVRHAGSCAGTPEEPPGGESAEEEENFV
Sequence of Dickkopf-related protein 1 (Homo sapiens) (O94907 whole entry, looked up): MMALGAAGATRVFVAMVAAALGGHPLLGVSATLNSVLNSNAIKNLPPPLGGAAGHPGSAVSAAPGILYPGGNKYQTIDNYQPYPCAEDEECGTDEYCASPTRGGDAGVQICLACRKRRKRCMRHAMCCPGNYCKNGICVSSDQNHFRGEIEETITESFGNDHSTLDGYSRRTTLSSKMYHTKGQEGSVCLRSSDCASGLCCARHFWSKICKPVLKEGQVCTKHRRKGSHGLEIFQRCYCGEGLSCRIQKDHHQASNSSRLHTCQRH
Sequence of Epidermal growth factor receptor (Homo sapiens) (P00533 whole entry, looked up): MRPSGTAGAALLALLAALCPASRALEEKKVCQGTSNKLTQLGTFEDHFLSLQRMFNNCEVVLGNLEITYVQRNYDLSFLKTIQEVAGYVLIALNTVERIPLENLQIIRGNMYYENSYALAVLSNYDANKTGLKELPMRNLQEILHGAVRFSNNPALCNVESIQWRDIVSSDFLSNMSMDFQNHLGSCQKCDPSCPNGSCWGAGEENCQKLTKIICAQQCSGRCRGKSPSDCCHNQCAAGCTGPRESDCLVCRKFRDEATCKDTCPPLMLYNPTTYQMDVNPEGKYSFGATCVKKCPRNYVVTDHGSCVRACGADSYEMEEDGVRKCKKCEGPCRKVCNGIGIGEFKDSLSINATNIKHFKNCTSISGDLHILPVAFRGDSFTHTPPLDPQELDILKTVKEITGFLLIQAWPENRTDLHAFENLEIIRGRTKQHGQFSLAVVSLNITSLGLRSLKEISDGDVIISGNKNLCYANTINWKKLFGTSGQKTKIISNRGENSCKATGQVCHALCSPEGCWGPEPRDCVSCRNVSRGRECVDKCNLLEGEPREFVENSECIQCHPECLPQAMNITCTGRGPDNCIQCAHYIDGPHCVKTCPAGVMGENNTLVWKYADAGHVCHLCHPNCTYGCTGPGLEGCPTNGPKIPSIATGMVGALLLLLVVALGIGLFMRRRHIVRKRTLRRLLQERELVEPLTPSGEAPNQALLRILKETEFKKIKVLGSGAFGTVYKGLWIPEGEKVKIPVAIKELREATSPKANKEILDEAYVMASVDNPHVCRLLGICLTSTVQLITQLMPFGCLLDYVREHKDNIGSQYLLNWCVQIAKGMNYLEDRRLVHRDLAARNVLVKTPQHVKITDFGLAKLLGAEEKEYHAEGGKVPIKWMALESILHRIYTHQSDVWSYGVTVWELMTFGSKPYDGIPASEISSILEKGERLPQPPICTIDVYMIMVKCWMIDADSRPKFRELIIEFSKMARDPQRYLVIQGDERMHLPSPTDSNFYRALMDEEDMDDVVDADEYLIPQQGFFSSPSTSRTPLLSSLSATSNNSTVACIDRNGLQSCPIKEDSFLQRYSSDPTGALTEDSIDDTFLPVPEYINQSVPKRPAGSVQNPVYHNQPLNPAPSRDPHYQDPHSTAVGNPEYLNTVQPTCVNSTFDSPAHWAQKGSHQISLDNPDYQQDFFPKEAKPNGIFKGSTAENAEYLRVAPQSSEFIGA

As for `C[C@@H](c1ccccc1)N1C(=O)[C@H]2[C@H]3[C@H](O)C=CC(=O)[C@@H]3CC[C@H]2C1=O`, the composite z-score is 0.595 in assay [1]; -0.309 in assay [5]; -0.252 in assay [7]; 0.421 in assay [8]; 0.698 in [9]; -0.0649 in assay [10]. The composite z-score in [11] was -0.0301; in assay [12], -0.293; in [13], -0.674; in assay [15], 0.373; in [16] it was 0.606; in assay [17] it was 0.54. Also, the figures for the composite z-score in [18], in assay [19] and in assay [20] were 0.699, 0.557 and 0.25, respectively. The z-score is -0.432 (inactive) in [2]; -0.271 (inactive) in assay [3]; -0.402 (inactive) in assay [4]; 0.372 (inactive) in assay [6]; 0.432 (inactive) in [14].
In the case of `C[C@@H](c1ccccc1)N1C(=O)[C@H]2[C@H]3[C@H](O)[C@H](O)CC(=NNC(=O)OCc4ccccc4)[C@H]3CC[C@H]2C1=O`, the composite z-score was -0.26 in assay [1]; 0.71 in [5]; 0.2 in assay [7]; 0.124 in [8]; -0.246 in assay [9]; 0.229 in [10]. For the same molecule, the composite z-score in assay [11] was -0.0979; in assay [12] it was 0.24; in [13], 0.794; in [15], 0.0359; in assay [16] it was -0.354; in [17], 0.191. Also, the composite z-score was -0.461 in assay [18], -0.415 in assay [19] and 0.0683 in assay [20]. In addition, the z-score is 0.547 (inactive) in assay [2]; 0.408 (inactive) in assay [3]; 0.698 (inactive) in assay [4]; 0.687 (inactive) in assay [6]; 0.373 (inactive) in [14].
In the case of `COc1ccc([Si](C)(C)[C@H]2[C@H](CC(=O)N3CCC[C@H]3CO)O[C@@]3(C(=O)N(Cc4cccc(N5C(=O)COc6ccccc65)c4)c4ccccc43)[C@@H]2C)cc1`, the composite z-score was 1.41 in [1]; 2.25 in [5]; -0.166 in assay [7]; 1.61 in assay [8]; 1.14 in [9]; -0.142 in [10]. Besides, the composite z-score in assay [11] was 1.21; in [12] it was -0.248; in [13], -0.364; in assay [15], 0.369; in assay [16] it was 0.803; in assay [17] it was 0.771. Further, the composite z-score in [18] was determined as 0.959; in [19], 0.519; in assay [20] it was 0.572. The z-score was -2.58 (inactive) in assay [2]; -0.769 (inactive) in assay [3]; -0.827 (inactive) in [4]; 1.43 (inactive) in assay [6]; -0.867 (inactive) in [14].
As for `CCCC=C(CCC)[C@@H](NC(=O)c1ccc(-c2ccccc2)cc1)c1ccc(C(=O)OC)cc1`, the composite z-score in [1] was 0.665; in [5], 3.33; in assay [7], 0.0997; in assay [8], 0.0811; in assay [9], 1.07; in assay [10] it was -0.022. The composite z-score in assay [11] is 0.407; in assay [12], 0.245; in assay [13], 1; in assay [15], -0.316; in [16] it was 0.472; in [17], -0.237. Further, the composite z-score was 0.0286 in assay [18], -0.673 in assay [19] and 0.244 in assay [20]. For the same molecule, the z-score in assay [2] was 0.806 (inactive); in assay [3], 1.77 (inactive); in [4] it was 1.93 (inactive); in assay [6] it was -0.665 (inactive); in [14] it was -0.492 (inactive).
Regarding `CO[C@H]1O[C@H](CO)[C@@H](OC(=O)Nc2ccc3c(c2)OCO3)[C@H](OC(=O)Nc2ccccc2-c2ccccc2)[C@@H]1OC(=O)Nc1ccccc1-c1ccccc1`, the composite z-score in assay [1] is 1.54; in assay [5], 3.27; in assay [7] it was 0.0427; in assay [8], 0.943; in assay [9], 1.07; in [10], -0.0179. The composite z-score is 1.29 in assay [11]; 0.277 in [12]; 0.542 in assay [13]; 1.38 in assay [15]; 1.15 in [16]; 0.23 in [17]. Also, the values for the composite z-score in [18], in assay [19] and in assay [20] were 0.936, 0.271 and -0.548, respectively. The z-score in assay [2] is 2.12 (inactive); in assay [3], 1.8 (inactive); in assay [4], 0.91 (inactive); in assay [6], 0.39 (inactive); in assay [14], 0.176 (inactive).
